Data on five compounds can be found in PubChem BioAssay.

Activity calls are given as the source filed them.

Assay [1] in a line: binders of probe aFSTL3 on microarray, primary screen, stem cell growth factor project, biochemical, small-molecule microarray, fluorescence 635/667 (AID 1064).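 Also: measures binding of the biotinylated anti-FSTL3 antibody to printed compounds.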 The settings on record: higher = more signal.
Assay [2] in a line: binders from COS7 lysate, DM2A8 probe, primary screen, torsin A project, cell lysate, small-molecule microarray, fluorescence 635/667 (AID 1065). Conditions: higher = more signal, COS7 lysate expressing mutant human TOR1A.
Assay [3] in a line: binders of probe aFGF2 on microarray, primary screen, stem cell growth factor project, biochemical, small-molecule microarray, fluorescence 635/667 (AID 1067).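 Also: measures binding of biotinylated aFGF2 protein to printed compounds on slides; z-score merges feature fluorescence and signal-to-noise across triplicate slides.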 The settings on record: higher = more signal.
Assay [4] can be described thus: binders of probe aFGF10 on microarray, primary screen, stem cell growth factor project, biochemical, small-molecule microarray, fluorescence 635/667 (AID 1071).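 Also: score merges 667 nm spot intensity and signal to noise from triplicate slides.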 Conditions: higher = more signal.
For assay [5], the target named is Neurogenic locus notch homolog protein 2 (Homo sapiens) (UniProt Q04721). Nature of the assay: Notch2 binders on small-molecule microarrays, primary screen, biochemical, small-molecule microarray, 635 nm fluorescence, stem cell growth factors (AID 1073). The settings on record: Notch2 binding, higher = more signal.
Assay [6] has as its target Pro-neuregulin-1, membrane-bound isoform (Homo sapiens) (UniProt Q02297). Description: NRG1 binders on small-molecule microarrays, primary screen, psychiatric disease protein project, biochemical, small-molecule microarray, fluorescence 635/667 (AID 1075).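 Also: score combines 667 nm spot fluorescence with signal to noise.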 Conditions: NRG1 binding, 635 nm fluorescence, higher = more signal.
Assay [7] has as its system Neuregulin-1 EGF-like domain. Nature of the assay: binders of neuregulin-1 EGF-like domain, primary screen, biochemical, small-molecule microarray, 635 nm fluorescence (AID 1081).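 Also: binding of the protein to compounds printed on small-molecule microarray slides.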 The settings on record: small-molecule microarray binding, higher = more signal.
The nature of assay [8]: FRG1 promoter luciferase signal modulators, primary screen, FRG1 inhibition for FSHD, cell-based, C2C12 myotubes, firefly/Renilla luciferase, luminescence (AID 1084). Conditions: higher = more signal, called active from +8 up or from −8 down.
Assay [9] in a line: binders of probe aFST on microarray, primary screen, stem cell growth factor project, biochemical, small-molecule microarray, fluorescence 635/667 (AID 1086).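 Also: score merges 667 nm fluorescence with signal-to-noise of each printed compound spot.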 The settings on record: higher = more signal.
Assay [10] is described as follows: binders of probe aHhip on microarray, primary screen, stem cell growth factor project, biochemical, small-molecule microarray, fluorescence 635/667 (AID 1087).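 Also: score merges spot fluorescence at 667nm with spot signal to noise ratio.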 The settings on record: higher = more signal.
For assay [11], the system named is PRMT1 (protein arginine N-methyltransferase 1). Nature of the assay: PRMT1 binders on small-molecule microarrays, primary screen, biochemical, small-molecule microarray, 635 nm fluorescence (AID 1088).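 Also: binding of Prmt1 protein to compounds spotted on small-molecule microarray slides.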 The settings on record: small-molecule microarray binding, higher = more signal.
Assay [12] is described as follows: yeast growth modulation, basal conditions, primary screen, YJM789 clinical isolate, OD600, 24 h (AID 1089).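 Also: growth of clinical yeast isolate S. cerevisiae YJM 789 seeded 1000 cells per well; test concentration not given here.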 The settings on record: S. cerevisiae YJM789 growth, higher = more signal, called active from +8 up or from −8 down.
Assay [13] in a line: fission yeast growth modulation, primary screen, strain 972, OD600, 24 h, no modulator (AID 1090).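 Also: basal condition with compound alone and no growth modifier present; test concentration not given here.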 Conditions: S. pombe 972 growth, higher = more signal, called active from +8 up or from −8 down.
Assay [14] in a line: S. cerevisiae growth modulation with rapamycin, primary screen, strain BY4716, OD600, 96 h (AID 1091). Also: test concentration not given here. The settings on record: higher = more signal, called active from +8 up or from −8 down.
Assay [15] concerns the target Torsin-1A-interacting protein 2 (Homo sapiens) (UniProt Q8NFQ8). Description: LULL1 binders on small-molecule microarray, primary screen, cell lysate, human LULL1 lysate, 635/667 nm fluorescence (AID 1092).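 Also: probe is lysate of COS7 cells overexpressing human LULL1; score merges per-feature 667 nm fluorescence with signal-to-noise.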 Conditions: hLULL1 lysate binding, 635 nm fluorescence, higher = more signal.
A short description of assay [16]: E. coli growth modulation, two-sided OD650, primary screen, E. coli filamentation project, strain DRC41, 24 h (AID 1093).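 Also: MC1000 strain lacking acrAB efflux and sulA so SOS filamentation is blocked; test concentration not given here.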 The settings on record: OD650, 24 h, higher = more signal, called active from +8 up or from −8 down.
Assay [17] is described as follows: small-molecule microarray binders of probe aLefty2, primary screen, biochemical, biotinylated probe, 635/667 nm fluorescence (AID 1094).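 Also: score merges spot fluorescence near 667 nm with spot signal-to-noise ratio.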 The settings on record: higher = more signal.
The subject of assay [18] is Noggin (protein binding on small-molecule microarray). Description: Noggin binders on small-molecule microarray, primary screen, biochemical, 635/667 nm fluorescence (AID 1095).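 Also: score merges 667 nm feature fluorescence with signal to noise over triplicate slides.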 Conditions: 635 nm fluorescence, higher = more signal.
Assay [19] concerns the target Neurogenic locus notch homolog protein 3 (Homo sapiens) (UniProt Q9UM47). Nature of the assay: NOTCH3 binders on small-molecule microarray, primary screen, biochemical, 635/667 nm fluorescence (AID 1096). Conditions: NOTCH3 binding, 635 nm fluorescence, higher = more signal.
The nature of assay [20]: small-molecule microarray binders of probe aEGFR, primary screen, biochemical, biotinylated probe, 635/667 nm fluorescence (AID 1097).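 Also: probe is a biotinylated anti-EGFR antibody binding compounds printed on slides; score combines fluorescence near 667 nm and signal to noise of each spot.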 The settings on record: higher = more signal.

Torsin-1A-interacting protein 2 (Homo sapiens), sequence (Q8NFQ8 whole entry, looked up): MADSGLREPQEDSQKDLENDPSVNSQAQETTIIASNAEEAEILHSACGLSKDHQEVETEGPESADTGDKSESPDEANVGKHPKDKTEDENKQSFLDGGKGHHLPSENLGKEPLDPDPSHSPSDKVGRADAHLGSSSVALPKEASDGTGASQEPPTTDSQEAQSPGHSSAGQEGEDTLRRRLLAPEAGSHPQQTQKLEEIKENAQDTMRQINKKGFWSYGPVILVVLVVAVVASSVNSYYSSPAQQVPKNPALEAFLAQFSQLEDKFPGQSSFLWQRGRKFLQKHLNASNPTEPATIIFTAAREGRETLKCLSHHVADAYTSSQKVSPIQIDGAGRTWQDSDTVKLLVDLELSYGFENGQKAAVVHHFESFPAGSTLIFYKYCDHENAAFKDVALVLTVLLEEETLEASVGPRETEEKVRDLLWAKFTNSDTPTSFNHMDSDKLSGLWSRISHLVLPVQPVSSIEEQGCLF
Neurogenic locus notch homolog protein 3 (Homo sapiens), sequence (Q9UM47 whole entry, looked up): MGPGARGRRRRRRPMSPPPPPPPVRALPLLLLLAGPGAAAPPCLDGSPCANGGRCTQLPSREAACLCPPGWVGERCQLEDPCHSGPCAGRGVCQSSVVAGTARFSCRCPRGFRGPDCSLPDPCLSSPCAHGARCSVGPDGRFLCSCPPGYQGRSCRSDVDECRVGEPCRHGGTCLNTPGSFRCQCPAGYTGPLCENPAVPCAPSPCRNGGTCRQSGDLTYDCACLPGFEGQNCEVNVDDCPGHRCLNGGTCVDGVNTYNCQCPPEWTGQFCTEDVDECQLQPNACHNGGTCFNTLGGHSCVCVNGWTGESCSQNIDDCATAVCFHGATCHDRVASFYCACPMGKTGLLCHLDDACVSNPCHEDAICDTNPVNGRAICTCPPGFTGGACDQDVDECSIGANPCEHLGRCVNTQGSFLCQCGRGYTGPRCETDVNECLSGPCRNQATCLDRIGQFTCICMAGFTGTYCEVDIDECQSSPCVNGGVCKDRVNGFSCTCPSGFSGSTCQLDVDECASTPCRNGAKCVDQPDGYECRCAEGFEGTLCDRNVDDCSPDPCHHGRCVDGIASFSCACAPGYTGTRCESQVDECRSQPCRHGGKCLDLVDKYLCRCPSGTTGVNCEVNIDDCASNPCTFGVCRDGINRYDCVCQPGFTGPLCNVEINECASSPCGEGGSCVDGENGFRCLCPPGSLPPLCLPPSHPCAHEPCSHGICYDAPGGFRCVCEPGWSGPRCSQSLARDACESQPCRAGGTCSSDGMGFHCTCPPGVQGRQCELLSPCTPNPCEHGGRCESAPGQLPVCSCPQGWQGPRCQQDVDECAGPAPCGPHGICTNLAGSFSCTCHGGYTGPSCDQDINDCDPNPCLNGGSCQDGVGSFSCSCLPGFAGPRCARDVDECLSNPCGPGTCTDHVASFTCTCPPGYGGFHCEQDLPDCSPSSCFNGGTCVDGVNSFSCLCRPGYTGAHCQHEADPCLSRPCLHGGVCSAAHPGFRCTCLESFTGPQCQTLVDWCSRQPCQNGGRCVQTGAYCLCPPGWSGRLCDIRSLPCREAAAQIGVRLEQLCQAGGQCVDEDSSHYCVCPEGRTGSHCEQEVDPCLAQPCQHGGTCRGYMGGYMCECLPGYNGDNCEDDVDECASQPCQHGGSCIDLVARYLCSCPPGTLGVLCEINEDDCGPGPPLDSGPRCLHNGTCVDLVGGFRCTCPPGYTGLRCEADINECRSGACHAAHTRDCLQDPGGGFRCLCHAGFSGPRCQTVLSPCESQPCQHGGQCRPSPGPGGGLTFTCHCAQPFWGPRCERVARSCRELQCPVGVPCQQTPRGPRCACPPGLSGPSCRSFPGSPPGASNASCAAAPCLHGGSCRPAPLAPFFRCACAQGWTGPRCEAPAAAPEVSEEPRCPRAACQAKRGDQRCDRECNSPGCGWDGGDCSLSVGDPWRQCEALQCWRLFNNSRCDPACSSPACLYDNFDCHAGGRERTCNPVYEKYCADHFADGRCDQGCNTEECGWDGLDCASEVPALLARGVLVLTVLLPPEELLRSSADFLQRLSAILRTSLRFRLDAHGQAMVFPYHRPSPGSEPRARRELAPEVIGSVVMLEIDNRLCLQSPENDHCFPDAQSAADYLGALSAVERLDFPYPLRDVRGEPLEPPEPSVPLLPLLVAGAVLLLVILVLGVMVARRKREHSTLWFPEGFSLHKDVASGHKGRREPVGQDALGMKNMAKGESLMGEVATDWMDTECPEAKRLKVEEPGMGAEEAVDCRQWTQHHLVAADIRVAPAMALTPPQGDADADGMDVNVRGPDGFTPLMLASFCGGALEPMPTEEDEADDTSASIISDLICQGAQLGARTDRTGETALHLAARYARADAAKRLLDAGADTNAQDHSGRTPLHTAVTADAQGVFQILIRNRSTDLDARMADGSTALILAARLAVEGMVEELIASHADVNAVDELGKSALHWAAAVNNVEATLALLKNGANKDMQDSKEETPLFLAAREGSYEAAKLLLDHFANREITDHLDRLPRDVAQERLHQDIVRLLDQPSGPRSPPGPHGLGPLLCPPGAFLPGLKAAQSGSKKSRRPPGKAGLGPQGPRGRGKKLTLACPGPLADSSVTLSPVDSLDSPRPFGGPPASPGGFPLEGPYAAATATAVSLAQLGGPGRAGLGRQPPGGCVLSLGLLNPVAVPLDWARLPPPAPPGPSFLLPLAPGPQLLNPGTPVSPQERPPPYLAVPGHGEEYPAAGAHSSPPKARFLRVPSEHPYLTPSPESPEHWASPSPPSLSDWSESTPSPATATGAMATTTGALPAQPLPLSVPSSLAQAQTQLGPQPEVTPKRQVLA
Pro-neuregulin-1, membrane-bound isoform (Homo sapiens), sequence (Q02297 whole entry, looked up, the tested form may be a part, canonical isoform): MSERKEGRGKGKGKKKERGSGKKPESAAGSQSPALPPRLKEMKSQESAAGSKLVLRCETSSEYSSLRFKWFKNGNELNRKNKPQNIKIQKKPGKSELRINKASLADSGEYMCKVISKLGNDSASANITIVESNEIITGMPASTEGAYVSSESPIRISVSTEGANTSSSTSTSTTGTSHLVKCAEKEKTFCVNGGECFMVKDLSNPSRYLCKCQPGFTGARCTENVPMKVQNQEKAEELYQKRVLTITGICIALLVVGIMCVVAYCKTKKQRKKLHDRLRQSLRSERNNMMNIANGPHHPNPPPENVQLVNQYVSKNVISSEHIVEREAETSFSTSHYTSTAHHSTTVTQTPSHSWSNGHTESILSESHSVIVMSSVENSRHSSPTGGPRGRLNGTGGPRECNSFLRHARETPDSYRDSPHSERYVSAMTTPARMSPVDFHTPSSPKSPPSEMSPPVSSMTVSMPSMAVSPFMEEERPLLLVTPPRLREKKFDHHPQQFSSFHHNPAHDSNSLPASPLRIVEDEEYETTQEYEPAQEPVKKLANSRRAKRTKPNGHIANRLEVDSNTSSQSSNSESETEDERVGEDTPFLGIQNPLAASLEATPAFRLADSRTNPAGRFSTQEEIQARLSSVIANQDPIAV

As for `COc1ccc2c(c1)O[C@@H](c1cccc(C(F)(F)F)c1)[C@H](O)C2=O`, the composite z-score in assay [1] is -0.609; in [2], -0.184; in assay [3], -0.131; in assay [4] it was 0.452; in [5] it was 0.242; in assay [6], 0.0761. Further, the composite z-score is 0.4 in assay [7]; 0.0335 in assay [9]; -0.236 in [10]; 0.222 in assay [11]; 1.19 in assay [15]; -0.261 in assay [17]. The composite z-score in assay [18] was 0.614; in assay [19], 0.661; in assay [20], 0.0251. Also, the z-score was -0.682 (inactive) in assay [8]; -3.42 (inactive) in assay [12]; -6.34 (inactive) in [13]; -0.489 (inactive) in [14]; 1.2 (inactive) in [16].

For the compound `CCCNC(=O)OC[C@H]1O[C@H](CCON=C[C@@H](C)[C@H](OCc2ccccc2)C(C)C)C=C[C@@H]1Oc1ccc(OC)cc1`, the composite z-score is -0.273 in assay [1]; 0.729 in assay [2]; -0.161 in assay [3]; 0.416 in assay [4]; -0.566 in [5]; -0.645 in assay [6]. For the same compound, the composite z-score in [7] is -0.814; in assay [9], -0.307; in assay [10] it was -0.0346; in [11], -0.295; in [15], -0.605; in [17], -0.0753. The composite z-score in [18] was -0.0593; in assay [19], -0.942; in assay [20] it was -0.141. Also, the z-score was -0.748 (inactive) in assay [8]; -2.24 (inactive) in assay [12]; -1.52 (inactive) in assay [13]; -0.25 (inactive) in assay [14]; -1.13 (inactive) in [16].

Consider `CCN(CC)CC(O)CN1CCCCc2nc(C)c(C)cc21` (stereo not given), for which the composite z-score in [1] is -0.482; in assay [2], 1.04; in assay [3], -0.14; in assay [4] it was 0.456; in [5], 0.635; in assay [6], -0.164. In addition, the composite z-score was 1.07 in [7]; 0.101 in [9]; -0.112 in assay [10]; 0.357 in [11]; 0.657 in assay [15]; -0.343 in assay [17]. The composite z-score in assay [18] is 0.454; in [19], 0.431; in assay [20] it was -0.0148. In addition, the z-score was -1.2 (inactive) in [8]; -1.59 (inactive) in [12]; -1.34 (inactive) in [13]; -0.425 (inactive) in assay [14]; -0.0207 (inactive) in assay [16].

In the case of `CC(CCC(=O)OC[C@H]1O[C@H](C#Cc2ccccc2)C=C[C@@H]1Oc1ccc(C)cc1)=NO[C@H](C)c1cn([C@@H]2COC[C@H]2O)nn1`, the composite z-score was -0.484 in [1]; 0.522 in assay [2]; -0.148 in [3]; 0.0898 in assay [4]; -0.31 in assay [5]; -0.0103 in assay [6]. Besides, the composite z-score was 0.452 in [7]; -0.0115 in [9]; -0.134 in [10]; 0.535 in [11]; 0.042 in assay [15]; -0.128 in assay [17]. The composite z-score in assay [18] is 0.375; in assay [19], -0.151; in [20], -0.137. For the same compound, the z-score in assay [8] was -1.03 (inactive); in [12], -1.42 (inactive); in assay [13] it was -0.688 (inactive); in assay [14], -0.0188 (inactive); in assay [16], -0.342 (inactive).

On to `CC[C@@H](c1ccccc1)n1c(=O)n2n(c1=O)[C@H]1[C@H](O)[C@@H]3O[C@@H]3C(=NOCc3ccccc3)[C@H]1CC2`, for which the composite z-score in assay [1] is 0.83; in [2] it was 0.374; in [3] it was -0.172; in assay [4], 0.0913; in assay [5], 0.57; in assay [6], 0.834. Besides, the composite z-score in assay [7] was 0.504; in [9] it was -0.0575; in assay [10] it was -0.13; in [11], -0.454; in assay [15], 0.786; in [17], -0.132. Also, the composite z-score in assay [18] was 1.3; in [19], 0.81; in [20], -0.0824. Also, the z-score in assay [8] was 2.67 (inactive); in [12], 0.183 (inactive); in assay [13], -1.17 (inactive); in assay [14], 0.191 (inactive); in [16] it was -0.866 (inactive).
